Screening data as filed in PubChem.
Cruzain noTriton: inhibitors of Trypanosoma cruzi cruzain without detergent; Potency, µM, for inactives: max response, negative = inhibition, hits mostly inhibitors; P25779; 200,000 compounds, 2.3% hits; AID 1476; purified cruzain, Z-FR-AMC fluorescence, no detergent;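 note: plate controls were enzyme without inhibitor for no effect and buffer without enzyme for full effect; nearly all actives have a fitted effect of over 40% in size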
Target sequence (P25779 123-467 limits assumed): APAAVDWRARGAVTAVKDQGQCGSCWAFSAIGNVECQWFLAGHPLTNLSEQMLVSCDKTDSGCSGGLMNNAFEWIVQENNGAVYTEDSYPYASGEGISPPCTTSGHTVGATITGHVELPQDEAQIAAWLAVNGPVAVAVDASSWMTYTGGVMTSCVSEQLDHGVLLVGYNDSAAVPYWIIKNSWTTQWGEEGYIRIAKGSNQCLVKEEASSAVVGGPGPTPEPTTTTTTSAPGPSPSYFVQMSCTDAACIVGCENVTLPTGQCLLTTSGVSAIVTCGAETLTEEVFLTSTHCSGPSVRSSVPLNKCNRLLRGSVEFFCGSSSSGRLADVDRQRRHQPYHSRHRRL
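Detergent-free condition (0.00005% Triton X-100) in acetate buffer pH 5.5 with DTT. 1.5 nM enzyme and compound were pre-mixed 15 min, then 2 uM Z-FR-AMC substrate added; reaction progress from fluorescence change between first and third reads (60 s).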
Cruzain inh Det: inhibitors of Trypanosoma cruzi cruzain with detergent. purified cruzain, Z-FR-AMC fluorescence, 0.01% Triton. Potency, µM, for the others: max response, negative = inhibition, hits mostly inhibitors. 200,000 compounds, 0.43% hits;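 note: plate controls were neutral wells for no effect and buffer without enzyme for full effect; nearly all actives have a fitted effect of over 40% in size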
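In this qHTS format, compounds are incubated with 1.5 nM cruzain for 15 min at room temperature before 2 uM Z-FR-AMC is added. Release of AMC is followed at 360/450 nm, and progress is taken as the 60 s fluorescence difference.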
The depositor's hits bear a star; u = inconclusive. Only some compounds are listed: those with a hit (about 2.6% of all), similar ones and a draw of the others. Calls come from the whole dose curve; as a rule, active = well fitted curve in the direction sought with a large enough effect; inconclusive = small, poorly fitted or top-dose-only effect, or another doubt; inactive = no such curve, though single readings can be large; an effect the other way counts as inactive or inconclusive. Potency is the fitted concentration of half-maximal effect.

SMILES | Cruzain noTriton | Cruzain inh Det
Cc1ccc(C(c2nnnn2C2CCCCC2)N2CCc3ccccc32)cc1 (stereo unspecified) | 25µM* | -1%
O=C(COC(=O)/C=C/c1cccc(C(F)(F)F)c1)Nc1cccc2ccccc12 | u | 3%
O=C(CSc1nnc(NC(=O)c2ccccc2Cl)s1)Nc1ccc2c(c1)oc1ccccc12 | 4µM* | -8%
Cc1ccc(NC(=S)c2nc3ccccc3[nH]2)c(C)c1 | -24% | -8%
N#CC1=C2N=C(N)c3c(sc4c3CCCCC4)N2C2=C(C(=O)CCC2)C1c1ccccc1 (stereo unspecified) | 25µM* | -1%
CC1(C)Cc2c(C#N)c(N3CCCC3)nc(-c3ccco3)c2CO1 | u | -4%
COCCCNC(=O)CCn1c(=O)c2ccccc2n(CC(=O)Nc2cc(Cl)ccc2OC)c1=O | -14% | -1%
CC(C)(C)C(=O)Nc1ccc(Oc2ccc3c(c2)C(=O)N(c2ccc(O)cc2)C3=O)cc1 | -11% | 0%
COc1ccc(C=O)cc1 | 5% | 8%
CCOC(=O)c1sc(N/N=C/c2ccccc2)nc1C | u | -6%
CCC(=O)N1c2ccccc2CC1C(=O)NCCN1CCN(c2cccc(C(F)(F)F)c2)CC1 (stereo unspecified) | 0% | -1%
COc1ccccc1[C@@H]1C(c2cccc(Cl)c2)=NN(c2ccccc2)[C@H]1C(=O)N1CCOC1=O | 25µM* | 1%
Oc1c(Br)cc(Br)cc1CN1CCN(Cc2ccccc2)CC1 | 2% | -2%
CC(=O)OCC1OC(Oc2cc(OC(C)=O)c3c(=O)cc(-c4ccc(OC(C)=O)c(OC(C)=O)c4)oc3c2)C(OC(C)=O)C(OC(C)=O)C1OC(C)=O (stereo unspecified) | u | 1%
CC1CCN(C(=O)Cn2c(=O)n(Cc3ccc4c(c3)OCO4)c(=O)c3ccccc32)CC1 | -16% | 0%
O=C(Cn1c(=O)n(CCc2c[nH]c3ccccc23)c(=O)c2cccnc21)Nc1ccccc1F | u | -2%
Cc1cccc(N2CCN(C(=O)c3ccc4nc(-c5ccco5)c(-c5ccco5)nc4c3)CC2C)c1 (stereo unspecified) | 2% | -2%
Cc1cccc(-n2c(/C=C/c3ccccc3O)nc3ccccc3c2=O)c1 | u | -6%
CCCCOc1ccc(S(=O)(=O)NC(=O)NCc2ccc(OCCC)cc2)cc1 | 25µM* | 0%
COc1ccccc1C(=O)NCC(=O)OCC(=O)c1ccc2c(c1)-c1ccccc1C2 | 10µM* | u
CCN(CC)C(=O)c1sc2c(c1C)c(=O)n(Cc1ccccc1)c(=O)n2Cc1c(C)cc(C)cc1C | -5% | -2%
COc1ccc(NC(=O)CSc2oc(-c3ccc(F)cc3)nc2S(=O)(=O)c2ccc(C)cc2)c(OC)c1 | 8% | -1%
CCOC(=O)c1cnc(-n2nc(C)cc2C)nc1NC | 15% | 0%
O=C(Nc1ccc(C(=O)N2CCN(c3cccc(Cl)c3)CC2)cc1)c1nsc2ccccc12 | 10µM* | -1%
COc1ccccc1NC(=O)CSc1oc(-c2ccccc2)nc1S(=O)(=O)c1ccc(C)cc1 | u | -5%
SMILES | Cruzain noTriton | Cruzain inh Det
Cc1ccc2c(c1)cc1c(=O)n(Cc3cccc(Cl)c3)nc(C)n12 | 1% | -2%
CCOC(=O)CCc1c(C)c2ccc(OCc3nn[nH]n3)cc2oc1=O | 0% | -7%
C=CCOc1cccc(/C=N/NC(=O)C(=O)NCc2ccco2)c1 | u | 5%
COc1ccc(-n2c(C)cc(/C=C3\SC(=S)N(Cc4ccco4)C3=O)c2C)cc1 | 7.9µM* | -5%
CN(C)c1ccc(CNC(=O)CN2CCSc3ccc(S(=O)(=O)N(C)C)cc32)cc1 | -1% | -4%
CC1(C)Oc2ccc(/C=C/C(=O)N3CCOCC3)c(O)c2C(N2CCOCC2)C1O (stereo unspecified) | 2% | -8%
COc1ccc(-c2nc3c4ccccc4n(CC(=O)N4CCN(c5ccc(F)cc5)CC4)c(=O)n3n2)cc1 | 12% | 7%
Cc1cc(Cl)ccc1OCC(=O)Nn1c(C)ccc1C | 2.5µM* | -3%
CC1CCN(C(=O)CSc2nc3ccccc3nc2Cc2ccccc2)CC1 | 4% | -4%
O=C(OCC(=O)c1ccc([N+](=O)[O-])cc1)/C(=C/c1ccc(Cl)cc1)NC(=O)c1ccccc1 | 16µM* | 2.8µM*
O=C(N/N=C\c1ccc(-c2ccccc2[N+](=O)[O-])o1)C1COc2cc3ccccc3cc2O1 (stereo unspecified) | 7.9µM* | -2%
CCOC(=O)C(NC(=O)CCC(=O)Nc1ccc(S(N)(=O)=O)cc1)C(O)c1ccccc1 (stereo unspecified) | 9% | 0%
CC(NC(=O)Cn1ncc2c3ccccc3n(Cc3ccc(F)cc3)c2c1=O)c1ccccc1 (stereo unspecified) | -16% | -2%
CC(C)c1ccc(/C=C/C(=O)NC2CCCCC2)cc1 | 8% | -2%
CCN(CC)C(=O)CSc1nnc([C@@H](N)Cc2ccccc2)o1 | 25µM* | 25µM*
